An excerpt weighted towards active compounds, which were near 2.9% of everything screened.
TSHR antag: blocks TSH signaling through the human TSH receptor; P16473; TSHR-expressing cells, TSH-stimulated cAMP HTRF, 2 h; stronger effect = lower value; activity change, negative = inhibition, % at 11.5 µM; 0.2% of 330,000 active; AID 504810;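 active means activity change below a set negative limit, meaning inhibition stronger than a set level, cut at about -70% in these data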; further: on the % scale 0 is the no-effect control and ±100 the full control effect
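Competitive HTRF cAMP read-out (cryptate anti-cAMP antibody, cAMP-d2; 30 min, room temperature) in freshly harvested TSHR cells. Compounds added before TSH at EC80 (4nM final), followed by 2 hours' incubation at 37 deg C.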
DRD3 antagonist: blocks the human D3 dopamine receptor; AID 652054; D3R cells, DiscoveRx beta-arrestin luminescence, antagonist mode; stronger effect = lower value; 2.5% of 360,000 active; max response, negative = inhibition, %; P35462; in the data active means max response below about -50%; further: on the % scale 0 is the no-effect control and ±100 the full control effect
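Cells expressing the human receptor were seeded at 1500 cells/well, incubated overnight at 37 degrees C in 5% CO2, then exposed to library compounds with dopamine controls for 90 minutes at 37 degrees C before luminescent detection.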
B2AR arrestin: agonists driving beta-arrestin recruitment to human beta2-adrenergic receptor | P07550 | beta-arrestin recruitment to beta2AR, cell-based reporter | Potency, µM (top dose mostly 46.1 µM), without a hit: top-dose activation, most hits filed as activators | 0.02% of 330,000 active; active means well fitted activation curve with a large enough effect;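 further: potency means the concentration at half of the fitted maximal effect; 0% = DMSO controls and full agonism = EC100 isoproterenol or metaproterenol; nearly all actives have a fitted effect of over 65% in size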
Target sequence (P07550 whole entry, looked up): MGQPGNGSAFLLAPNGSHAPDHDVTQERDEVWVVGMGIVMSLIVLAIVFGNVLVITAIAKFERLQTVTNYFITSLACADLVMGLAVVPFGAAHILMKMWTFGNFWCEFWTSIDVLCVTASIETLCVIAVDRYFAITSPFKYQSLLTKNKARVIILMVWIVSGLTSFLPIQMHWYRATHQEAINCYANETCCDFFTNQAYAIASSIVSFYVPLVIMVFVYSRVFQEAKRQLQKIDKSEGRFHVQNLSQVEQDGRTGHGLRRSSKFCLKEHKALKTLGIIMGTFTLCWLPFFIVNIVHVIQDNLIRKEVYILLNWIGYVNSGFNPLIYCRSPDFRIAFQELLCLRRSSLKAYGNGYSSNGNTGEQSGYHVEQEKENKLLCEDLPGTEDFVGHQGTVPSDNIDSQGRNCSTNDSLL
DRD3 agonist: D3 dopamine receptor (human) agonism. P35462. D3R DiscoveRx beta-arrestin cells, luminescence, 90 min. max activation, %. 0.58% of 410,000 active. AID 652048; in the data active means max activation above about 30%; further: 0% is about no effect
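Cells at 1500/well, incubated overnight, then treated with pinned compounds (dopamine as control) for 90 min at 37 degrees C. DiscoveRx reagent added for 30 - 60 minutes at room temperature; luminescence read.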
* hit, by the source's call; ? = inconclusive; nt = not tested or not shown.

SMILES | TSHR antag | DRD3 antagonist | B2AR arrestin | DRD3 agonist
COc1ccc2c(c1)NC(c1cccnc1)=NC(c1ccc(F)cc1)=N2 | nt | nt | nt | -2
C/C(=N\Nc1nc(C)cc(-c2ccccc2)n1)c1ccc(F)cc1 | 24 | -5 | 3% | 1
CCOC(=O)c1c(NC(=O)c2cc(-c3ccc(Br)cc3)on2)sc(C)c1C | nt | nt | nt | 5
O=C(CSc1c2c(nc3ccccc13)CCCC2)NCc1ccco1 | -9 | 2 | 0% | -1
O=C(c1cccc(C(=O)N(c2ccccn2)C2CCCCC2)c1)N(c1ccccn1)C1CCCCC1 | 3 | -54* | 0% | -10
CCOC(=O)c1scc(-c2ccccc2)c1S(=O)(=O)N1CCN(c2ccccc2OC)CC1 | nt | nt | nt | 3
CCOC(=O)C1(CC2CC2)CCN(Cc2cn[nH]c2-c2cccc(F)c2)CC1 | -3 | 12 | -1% | -3
O=C(Nc1cccc(Cl)c1)C1CCCN(S(=O)(=O)c2cnc[nH]2)C1 (stereo not given) | 0 | 0 | 0% | -10
Cc1ccc(C(=O)N2CCCC(N(C)Cc3ccccc3)C2)s1 (stereo not given) | 0 | -62* | 0% | -12
Cc1nc(-c2ccc(C(=O)Nc3cccc(Br)c3)cc2)cs1 | -32 | -1 | -1% | 0
O=C(Nc1ccccc1F)c1oc2ccccc2c1NC(=O)C12CC3CC(CC(C3)C1)C2 | nt | nt | nt | -6
CC[C@H]1OC(=O)[C@H](C)[C@@H](O[C@H]2C[C@@](C)(OC)[C@@H](O)[C@H](C)O2)[C@H](C)[C@@H](O[C@@H]2O[C@H](C)C[C@H](N(C)C)[C@H]2O)[C@](C)(O)C[C@@H](C)/C(=N\OCOCCOC)[C@H](C)[C@@H](O)[C@]1(C)O | nt | nt | nt | 5
CCN1CCN(c2ncc(C(=O)Nc3cc(Cl)c(OC)cc3OC)c3ccccc23)CC1 | -5 | -28 | 0% | 1
Nc1ccc(-c2c3ccc(=O)cc-3oc3cc(O)ccc23)cc1C(=O)O | -3 | -55* | 0% | -16
CCN1CCN(c2ccc([N+](=O)[O-])c(Sc3nc4ccccc4[nH]3)c2)CC1 | 2 | -94* | -1% | -39
O=C1[C@@H]2CSC(c3ccc(F)cc3)N2C(=O)N1c1ccc(Cl)cc1 (stereo not given in full) | nt | nt | nt | 0
Cc1cccc(N2CCN(C(=O)CS(=O)(=O)Cc3nc(-c4ccccc4C)oc3C)CC2C)c1 (stereo not given) | nt | nt | nt | 8
COc1ccc(C(=O)Nc2ccccc2C(=O)NC(C(=O)NCc2ccco2)C(C)C)cc1 (stereo not given) | 1 | -61* | 0% | 8
CCc1cccc(NC(=O)c2c(N3CCCC3=O)c3cc(C)ccc3n2C)c1 | nt | nt | nt | 6
O=C(O)CCCCCN1C(=O)/C(=C\c2ccc(-c3ccc(Cl)cc3)o2)SC1=S | 2 | -10 | 0% | 4
CCOc1ccc(S(=O)(=O)N2CCOCC2)cc1NC(=O)c1ccccc1F | -1 | -9 | 0% | 79*
Cc1sc2ccccc2c1CNC[C@H]1O[C@@H](n2cnc(C(N)=O)n2)[C@H](O)[C@@H]1O | nt | 18 | nt | 48*
CC(C)(C)C(=O)NC1=NN(c2c(Cl)cc(Cl)cc2Cl)C(=O)C1 | 7 | -59* | 0% | -4
CSCSC1=C(C#N)C(c2ccccc2Cl)C(C(C)=O)=C(C)N1 (stereo not given) | -80* | 8 | 0% | -7
CCn1ccc(C(=O)Nc2ccccc2Cl)n1 | 11 | -96* | 1% | -10
SMILES | TSHR antag | DRD3 antagonist | B2AR arrestin | DRD3 agonist
Cc1nc(CCN2C(=O)c3ccccc3C2=O)cs1 | -2 | -8 | -1% | -6
CCCCOC(=O)c1ccc(NC(=O)CC2NCCNC2=O)cc1 (stereo not given) | nt | nt | nt | -1
CCCc1cc(C(=O)Nc2cccc(Cl)c2)no1 | 1 | ? | 0% | -11
Cc1ccc(Cn2c(C(C)Nc3nc(-c4ccc(Cl)cc4)cs3)nc3cc(C(=O)NCCCO)ccc32)cc1 (stereo not given) | nt | 14 | nt | -1
CCN(CC)S(=O)(=O)c1cc(NC(=O)NCCCl)ccc1C | -71* | 8 | -1% | 5
CCOc1ccc(C(=O)c2cn(CC(=O)Nc3cc(OC)cc(OC)c3)c3ccc(F)cc3c2=O)cc1 | nt | nt | nt | -13
Cc1nc(NC(=O)c2cc3c(s2)CCCCC3)sc1C(=O)N(C)C | -23 | -16 | 0% | -7
COc1cc2c(cc1Cl)/C(=C\CCN(C)C)c1ccccc1S2 | 0 | -92* | 0% | -58

Compound activity: PubChem BioAssay, National Center for Advancing Translational Sciences (NCATS)
